The results in this text go back to PubChem BioAssay AID624305 (National Center for Advancing Translational Sciences (NCATS), 2012).

Records with an inconclusive call do not appear. The source made the active and inactive calls. The call rests on the fitted dose curve; in most records, active means well fitted activation curve with a large enough effect; inconclusive means small, poorly fitted or top-dose-only effect; inactive means no such curve, though single readings can be large or run the other way.
Potency means the concentration at half of the fitted maximal effect.

The test is described as follows: qHTS assay for re-activators of p53 using a Luc reporter: Hit Validation. Further: nearly all actives have a fitted effect of over 75% in size. Particulars: p53-responsive luciferase reporter cells, luminescence, H1299 line expressing heat-sensitive Ala138Val p53; series mostly up to 46.1 µM. The essentials: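 Hit confirmation with a 1:5 dilution series, at 37 deg C for 24 hrs, in H1299 cells co-expressing temperature-sensitive p53-A138V and p53-responsive luciferase. Nocodazole served as control; luminescence read after 10 min with detection reagent.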
A general note: In qHTS, concentration-response curves come from the screen itself.
In the case of `Brc1ccc(-c2nc3ccccc3s2)s1`, the Potency was 3260 nM (active). Regarding `Clc1ccc(-c2nnc(SCc3ccon3)o2)c(Cl)c1`, the Potency was 366 nM (active).

Consider `O=C(Nc1ccc2c(c1)CCC2)c1ccccc1`, for which the Potency is 411 nM (active). With `O=C(NC(=S)Nc1ccccc1Br)C1CCCCC1`, the Potency is 20600 nM (active).

For the molecule `COc1ccc(NC(=O)/C(Cl)=C(/Cl)S(=O)(=O)Cc2ccc(C)cc2)cn1`, the Potency entry is “inactive”. To `COc1ccc(-c2csc(NCc3ccco3)n2)cc1C` belongs 18400 nM (active). As to `Cc1ccc2nc(NC(=O)c3ccc(Cl)s3)sc2c1`, the Potency is 731 nM (active). To `COc1ccc(-c2cc3ccc(F)cc3cn2)cc1` belongs 920 nM (active); to `Cc1ccc(/C=N/NC(=O)c2cccs2)s1`, 5800 nM (active). Next, `O=c1[nH]c(N/N=C/c2ccc(O)cc2)nc2ccccc12`: 4610 nM (active); `COc1ccccc1NC(CC(=O)c1ccccc1)C(=O)OCC(=O)c1ccc(C)c(C)c1` (stereo not drawn): 291 nM (active); `COc1cccc(C2(c3cccc(OC)c3)CC2C(=O)Nc2cccc3ccccc23)c1` (stereo not drawn): “inactive”. To `O=C(/C=C/c1ccco1)Nc1ccccn1` belongs 2310 nM (active). In the case of `C/C(=N/NC(=S)Nc1ccccc1)c1ccc2c(c1)OCO2`, the Potency entry is “inactive”.

Regarding `CN(C)c1ccc(/C=N/N=C/c2ccccc2O)cc1`, the Potency is 461 nM (active). As to `O=C(NOCc1ccccc1)c1ccccc1`, the Potency is 9200 nM (active). Next, `CC1(C)CC(=O)CC(=O)/C1=N\Nc1c(Cl)cc(Cl)cc1Cl`: “inactive”; `NNC(=O)c1cccc(O)c1`: “inactive”. Next, `COc1cccc(-c2cn3nc4c(nc3n2)CCCC4)c1`: 116 nM (active); `COc1ccccc1C(=O)O/N=C(\N)c1ccccc1Cl`: “inactive”; `Cc1cc(C(=O)Nc2nc3c(s2)CCCC3)cs1`: 231 nM (active). With `Cc1cnc(C(=O)OCC(=O)c2csc(N3CCCCC3)n2)cn1`, the Potency result is “inactive”. Regarding `CC(=O)c1cccc(NS(=O)(=O)N(C)C)c1`, the Potency result is “inactive”. Next, `Cc1cc(C(=O)Cn2nnc3ccccc3c2=O)c(C)n1Cc1cccs1`: 259 nM (active); `CN1CCN(C2=C(Cl)C(=O)N(Cc3ccccc3)C2=O)CC1`: “inactive”. To `Cn1c(C(=O)Nc2ccc3c(c2)OCCO3)cc2sccc21` belongs 5800 nM (active); to `COc1ccc(C(C)(C)C)cc1NC(=O)Nc1ccc2c(c1)OCO2`, “inactive”; to `C/C(=N\NC(=O)c1ccc(F)cc1)c1ccccn1`, 2060 nM (active). Next, `CCOC(=O)N1CCN(S(=O)(=O)c2ccc(C(=O)NNc3nc4c(C)cc(C)cc4s3)cc2)CC1`: “inactive”; `O=C(NC(=S)Nc1nc2ccccc2s1)c1ccco1`: 580 nM (active). In the case of `Cc1ccc(C(=O)c2c3ccc([N+](=O)[O-])cc3[n+]([O-])n2CCCN)cc1`, the Potency result was “inactive”. To `O=C(COC(=O)c1ccc(F)cc1)NC1CC1` belongs “inactive”. On to `O=C(Oc1ccc2ccccc2c1Cl)N1CCCCCC1`, for which the Potency was 5800 nM (active). For the molecule `COc1cccc(/C=N/NC(=O)CCc2n[nH]c(=O)[nH]c2=O)c1O`, the Potency entry was “inactive”. With `Cc1ccc(OCC(=O)Nc2ccc(Cl)cc2)c([N+](=O)[O-])n1`, the Potency was 16400 nM (active).

In the case of `CCN(CC)c1ccc(NC(=O)CN2CCN(CC(=O)Nc3ccccc3F)CC2)cc1`, the Potency result was “inactive”. On to `Oc1cccc2c(NC(=S)Nc3ccc(OC(F)F)cc3)cccc12`, for which the Potency entry is “inactive”. As for `O=C(Oc1c(Cl)cc(Cl)c2cccnc12)c1cccc([N+](=O)[O-])c1`, the Potency entry is “inactive”.
